In PubChem BioAssay (EPA / NIEHS):
Inconclusive results are not listed. Where a structure was tested more than once in an assay, its records may differ in their call. Calls of active or inactive are those of the source. The calls were made as follows, unless noted: active = hit-call score of the fitted dose curve at least 0.9, where 1 is the maximum; inactive = score below 0.9.

Columns and labels:
[1] = target: Glucocorticoid receptor (Homo sapiens) (UniProt P04150); experiment: ATG_GR_TRANS: Attagene TRANS-FACTORIAL HepG2 Assay for human Glucocorticoid Receptor (GR) (AID 2282978; active = hit-call score of the fitted dose curve at least 0.9, where 1 is the maximum;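 also: activators score as hits since higher reporter transcript over DMSO is fitted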); conditions: HepG2 Attagene TRANS GR reporter, mRNA transcription
Sequence of Glucocorticoid receptor (Homo sapiens) (P04150 whole entry, looked up, the tested form may be a part): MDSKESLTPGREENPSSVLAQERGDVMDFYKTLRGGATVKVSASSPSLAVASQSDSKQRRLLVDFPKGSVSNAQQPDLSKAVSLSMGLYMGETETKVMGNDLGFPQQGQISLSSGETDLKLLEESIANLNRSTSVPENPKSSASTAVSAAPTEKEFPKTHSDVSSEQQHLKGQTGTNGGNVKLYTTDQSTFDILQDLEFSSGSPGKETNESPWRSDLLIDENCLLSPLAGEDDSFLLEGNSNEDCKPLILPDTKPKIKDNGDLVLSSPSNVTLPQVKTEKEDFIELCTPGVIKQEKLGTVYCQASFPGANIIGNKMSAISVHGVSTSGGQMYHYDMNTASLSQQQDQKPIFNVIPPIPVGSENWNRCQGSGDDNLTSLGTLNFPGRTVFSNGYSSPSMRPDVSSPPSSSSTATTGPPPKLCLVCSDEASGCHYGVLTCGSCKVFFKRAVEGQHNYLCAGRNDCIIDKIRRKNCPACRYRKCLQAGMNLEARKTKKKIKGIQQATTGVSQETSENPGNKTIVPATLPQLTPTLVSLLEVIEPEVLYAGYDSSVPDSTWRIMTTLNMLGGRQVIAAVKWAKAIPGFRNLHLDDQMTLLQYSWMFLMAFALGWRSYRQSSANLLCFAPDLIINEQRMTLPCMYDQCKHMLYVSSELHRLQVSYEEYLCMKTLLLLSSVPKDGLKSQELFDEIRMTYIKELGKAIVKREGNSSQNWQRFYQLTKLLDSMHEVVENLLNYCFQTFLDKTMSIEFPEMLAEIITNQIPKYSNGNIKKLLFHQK
How it was run: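 Fluorescent capillary-electrophoresis quantitation of reporter mRNA is the readout, taken 24 h after dosing human HepG2 cells carrying transiently transfected GAL4-UAS reporter units activated by chimeric NR-GAL4 fusions; activity scored as induction over DMSO.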

[2] = target: Bile acid receptor (Homo sapiens) (UniProt Q96RI1); experiment: ATG_FXR_TRANS: Attagene TRANS-FACTORIAL HepG2 Assay for Farnesoid X Receptor (FXR) (AID 2282979; active = hit-call score of the fitted dose curve at least 0.9, where 1 is the maximum;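 also: hits raise reporter mRNA above DMSO so AC50 marks FXR activation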); conditions: HepG2 Attagene TRANS FXR-GAL4 reporter transcription
Sequence of Bile acid receptor (Homo sapiens) (Q96RI1 whole entry, looked up, the tested form may be a part): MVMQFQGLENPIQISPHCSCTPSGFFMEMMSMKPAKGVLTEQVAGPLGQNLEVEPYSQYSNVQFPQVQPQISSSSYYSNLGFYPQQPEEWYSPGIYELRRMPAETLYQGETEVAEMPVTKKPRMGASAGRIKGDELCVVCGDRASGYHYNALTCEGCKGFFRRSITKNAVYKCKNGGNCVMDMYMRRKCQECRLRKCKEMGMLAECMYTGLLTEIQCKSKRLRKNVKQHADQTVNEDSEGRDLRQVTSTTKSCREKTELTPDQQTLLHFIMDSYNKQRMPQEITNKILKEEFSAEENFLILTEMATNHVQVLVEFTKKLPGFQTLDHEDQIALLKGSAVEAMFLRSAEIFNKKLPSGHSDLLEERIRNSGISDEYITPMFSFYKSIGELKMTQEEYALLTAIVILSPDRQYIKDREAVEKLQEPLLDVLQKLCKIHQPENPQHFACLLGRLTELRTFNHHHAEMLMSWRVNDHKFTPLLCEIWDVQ
How it was run: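 Read-out: fluorescent reporter transcripts quantified by capillary electrophoresis after RT-PCR of total RNA. Source cells were HepG2 transiently carrying chimeric NR-GAL4 plus GAL4-UAS reporter units, dosed 24 h. Activity fitted upward relative to DMSO baseline.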

[3] = ATG_M_32_TRANS: Attagene TRANS-FACTORIAL HepG2 Assay for M32 Transcription Factor (Internal Marker) (AID 2282984; active = hit-call score of the fitted dose curve at least 0.9, where 1 is the maximum); conditions: HepG2 Attagene TRANS M32 internal marker reporter
How it was run: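 Internal-marker readout from a multiplexed transcription reporter panel. HepG2 cells were transfected with GAL4-UAS reporter units, treated 24 hours, and reporter transcript levels determined by fluorescence after RT-PCR and capillary separation.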

[4] = target: Myc proto-oncogene protein (Homo sapiens) (UniProt P01106); experiment: ATG_Myc_CIS: Attagene CIS-FACTORIAL HepG2 Assay for human Myelocytomatosis (Myc) Proto-Oncogene Transcription Factor (AID 2282990); conditions: HepG2, Attagene cis-reporter transcription factor activity; actives raise or lower the signal
Sequence of Myc proto-oncogene protein (Homo sapiens) (P01106 whole entry, looked up, the tested form may be a part): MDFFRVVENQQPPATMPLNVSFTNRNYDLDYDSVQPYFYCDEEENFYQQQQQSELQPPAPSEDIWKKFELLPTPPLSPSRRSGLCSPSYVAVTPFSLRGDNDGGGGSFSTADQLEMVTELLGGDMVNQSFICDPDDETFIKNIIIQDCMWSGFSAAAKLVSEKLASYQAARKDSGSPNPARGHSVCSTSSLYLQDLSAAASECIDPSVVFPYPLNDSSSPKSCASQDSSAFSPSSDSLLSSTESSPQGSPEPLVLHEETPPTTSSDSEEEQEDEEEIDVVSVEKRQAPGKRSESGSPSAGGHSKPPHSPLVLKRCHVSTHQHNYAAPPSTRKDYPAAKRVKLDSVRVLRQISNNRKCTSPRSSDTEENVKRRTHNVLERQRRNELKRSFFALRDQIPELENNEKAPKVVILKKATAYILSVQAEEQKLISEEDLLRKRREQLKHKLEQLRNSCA
How it was run: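 Read-out: fluorescent reporter mRNA fragments resolved by capillary electrophoresis after RT-PCR. Human HepG2 liver cells carried transfected cis-element reporter units and were dosed for 24 h. Gain or loss of signal fitted relative to DMSO baseline.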

[5] = ATG_Oct_MLP_CIS: Attagene CIS-FACTORIAL HepG2 Assay for human Octamer-Binding Transcription Factor (Oct) (AID 2282993); conditions: HepG2 Attagene cis-factorial Oct reporter, mRNA; actives raise or lower the signal
How it was run: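 After 24 h compound exposure, transfected HepG2 cells were lysed for total RNA; reporter-specific cDNA was PCR-amplified, fluorescently labelled and sized by capillary electrophoresis. Bidirectional curve fitting used DMSO as baseline.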

[6] = target: Cellular tumor antigen p53 (Homo sapiens) (UniProt P04637); experiment: ATG_p53_CIS: Attagene CIS-FACTORIAL HepG2 Assay for human p53 Transcription Factor (AID 2282994); conditions: HepG2 p53 cis-element reporter, Attagene mRNA; actives raise or lower the signal
How it was run: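 Endogenous p53 activity read in transiently transfected HepG2 from a cis-element-driven reporter transcript after 24 h exposure. RNA reverse-transcribed, PCR-amplified, fluorescently labelled and sized by capillary electrophoresis; gain or loss fitted against DMSO baseline.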

[7] = BSK_3C_TissueFactor: BioMAP Diversity Plus: 3C Assay for Tissue Factor Biomarker Activity (AID 2282997); conditions: BioMAP 3C HUVEC, tissue factor biomarker readout; actives raise or lower the signal
How it was run: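 HUVEC, 3C system, 24 h post-dose; Tissue Factor by ELISA; bidirectional fit vs DMSO baseline.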

[8] = BSK_3C_uPAR: BioMAP Diversity Plus: 3C Assay for Urokinase-type plasminogen activator receptor (uPAR) Biomarker Activity (AID 2282998); conditions: BioMAP 3C HUVEC, uPAR biomarker ELISA; actives raise or lower the signal
How it was run: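 Values derive from bidirectional curve fitting relative to DMSO, which served as baseline of activity. uPAR was measured by ELISA in human umbilical vein endothelial primary cultures 24 h after compound addition.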

[9] = BSK_3C_VCAM1: BioMAP Diversity Plus: 3C Assay for Vascular cell adhesion molecule 1 (VCAM1) Biomarker Activity (AID 2282999); conditions: BioMAP 3C HUVEC, VCAM1 ELISA, cytokine-stimulated; actives raise or lower the signal
How it was run: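 HUVEC primary cells, 24 h compound exposure; VCAM-1 by ELISA; gain/loss of signal fitted bidirectionally vs DMSO baseline.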

[10] = BSK_4H_Eotaxin3: BioMAP Diversity Plus: 4H Assay for Eotaxin 3 Biomarker Activity (AID 2283000); conditions: primary human endothelial cells (HUVEC); actives raise or lower the signal
How it was run: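 Readout is Eotaxin-3 (CCL26) level by ELISA in primary human umbilical vein endothelial cells harvested 24 h after chemical exposure; activity fitted in both directions against DMSO control.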

[11] = target: Oxysterols receptor LXR-alpha (Homo sapiens) (UniProt Q13133); experiment: ATG_LXRa_TRANS: Attagene TRANS-FACTORIAL HepG2 Assay for human Liver X Receptor alpha (LXRa) (AID 2282980; active = hit-call score of the fitted dose curve at least 0.9, where 1 is the maximum); conditions: HepG2 Attagene TRANS reporter, LXRa transactivation
Sequence of Oxysterols receptor LXR-alpha (Homo sapiens) (Q13133 whole entry, looked up, the tested form may be a part): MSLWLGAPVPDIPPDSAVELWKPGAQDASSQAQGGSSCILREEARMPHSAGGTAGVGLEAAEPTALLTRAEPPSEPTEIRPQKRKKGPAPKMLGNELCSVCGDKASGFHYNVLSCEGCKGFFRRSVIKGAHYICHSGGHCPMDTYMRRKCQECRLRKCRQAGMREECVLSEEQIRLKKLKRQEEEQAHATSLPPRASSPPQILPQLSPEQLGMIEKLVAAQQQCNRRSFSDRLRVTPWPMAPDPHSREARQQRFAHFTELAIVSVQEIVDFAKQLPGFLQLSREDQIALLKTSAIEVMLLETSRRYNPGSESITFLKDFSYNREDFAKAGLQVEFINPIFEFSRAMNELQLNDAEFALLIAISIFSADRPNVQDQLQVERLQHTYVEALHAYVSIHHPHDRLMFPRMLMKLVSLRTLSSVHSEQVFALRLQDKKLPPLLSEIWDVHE
How it was run: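 Read-out: reporter transcript levels by RT-PCR plus capillary electrophoresis, fluorescence intensity. Transiently transfected HepG2, exogenous NR-GAL4 chimera, GAL4-UAS reporters; 24 h compound exposure. Activity = increase over DMSO negative control.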

[12] = target: Oxysterols receptor LXR-beta (Homo sapiens) (UniProt P55055); experiment: ATG_LXRb_TRANS: Attagene TRANS-FACTORIAL HepG2 Assay for human Liver X Receptor beta (LXRb) (AID 2282981; active = hit-call score of the fitted dose curve at least 0.9, where 1 is the maximum); conditions: HepG2 Attagene TRANS GAL4-LXRb reporter, mRNA
Sequence of Oxysterols receptor LXR-beta (Homo sapiens) (P55055 whole entry, looked up, the tested form may be a part): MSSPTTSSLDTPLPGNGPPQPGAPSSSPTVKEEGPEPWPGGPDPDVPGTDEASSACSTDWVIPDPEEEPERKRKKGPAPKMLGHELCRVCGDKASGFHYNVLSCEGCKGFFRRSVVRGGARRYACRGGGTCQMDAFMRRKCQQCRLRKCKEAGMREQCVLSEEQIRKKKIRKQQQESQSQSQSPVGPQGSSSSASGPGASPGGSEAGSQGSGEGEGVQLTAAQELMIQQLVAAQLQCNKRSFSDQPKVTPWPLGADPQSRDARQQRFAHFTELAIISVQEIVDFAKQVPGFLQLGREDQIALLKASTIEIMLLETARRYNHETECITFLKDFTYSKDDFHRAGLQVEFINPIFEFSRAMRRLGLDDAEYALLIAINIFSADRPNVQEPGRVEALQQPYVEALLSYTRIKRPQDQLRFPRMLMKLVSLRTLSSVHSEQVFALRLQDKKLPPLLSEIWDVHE
How it was run: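 Multiplexed reporter assay, HepG2, 24 h dosing. Fluorescence of labelled RT-PCR products after capillary electrophoresis gives transcript level; positive fitting direction relative to DMSO.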

[13] = target: Hepatocyte nuclear factor 4-alpha (Homo sapiens) (UniProt P41235); experiment: ATG_HNF4a_TRANS: Attagene TRANS-FACTORIAL HepG2 Assay for human Hepatocyte Nuclear Factor 4 alpha (HNF4a) (AID 2282982; active = hit-call score of the fitted dose curve at least 0.9, where 1 is the maximum); conditions: HepG2 HNF4a transactivation reporter, mRNA readout
Sequence of Hepatocyte nuclear factor 4-alpha (Homo sapiens) (P41235 whole entry, looked up, the tested form may be a part): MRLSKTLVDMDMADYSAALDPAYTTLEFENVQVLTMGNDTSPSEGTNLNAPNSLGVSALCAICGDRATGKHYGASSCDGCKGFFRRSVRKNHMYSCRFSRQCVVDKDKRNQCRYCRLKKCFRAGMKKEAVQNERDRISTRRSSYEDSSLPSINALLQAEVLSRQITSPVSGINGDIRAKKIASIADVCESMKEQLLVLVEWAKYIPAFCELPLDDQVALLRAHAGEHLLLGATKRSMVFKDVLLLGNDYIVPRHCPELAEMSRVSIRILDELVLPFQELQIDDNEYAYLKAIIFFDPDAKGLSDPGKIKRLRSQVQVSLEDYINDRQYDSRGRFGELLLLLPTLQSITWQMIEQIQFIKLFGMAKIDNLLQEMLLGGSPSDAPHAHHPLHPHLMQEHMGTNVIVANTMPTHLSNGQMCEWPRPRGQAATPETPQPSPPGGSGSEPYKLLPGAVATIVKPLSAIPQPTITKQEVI
How it was run: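 Endpoint reflects transcriptional activation of a GAL4-UAS reporter by an HNF4a-GAL4 chimera in transfected HepG2 cells, 24 h post-dosing. Fluorescence from RT-PCR products separated by capillary electrophoresis; DMSO baseline.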

[14] = ATG_M_06_TRANS: Attagene TRANS-FACTORIAL HepG2 Assay for M06 Transcription Factor (Internal Marker) (AID 2282983; active = hit-call score of the fitted dose curve at least 0.9, where 1 is the maximum); conditions: HepG2 Attagene TRANS M06 internal marker reporter
How it was run: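 Read-out: fluorescent reporter cDNA fragments resolved by capillary electrophoresis after RT-PCR and HpaI cut. Source cells were HepG2 carrying transfected multi-reporter GAL4 constructs, dosed 24 h. Increase over DMSO control analysed.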

[15] = target: Nuclear receptor subfamily 4 group A member 2 (Homo sapiens) (UniProt P43354); experiment: ATG_NURR1_TRANS: Attagene TRANS-FACTORIAL HepG2 Assay for human Nuclear Receptor Related Protein 1 (NURR1) (AID 2282985; active = hit-call score of the fitted dose curve at least 0.9, where 1 is the maximum); conditions: HepG2 Attagene TRANS reporter, mRNA readout
Sequence of Nuclear receptor subfamily 4 group A member 2 (Homo sapiens) (P43354 whole entry, looked up): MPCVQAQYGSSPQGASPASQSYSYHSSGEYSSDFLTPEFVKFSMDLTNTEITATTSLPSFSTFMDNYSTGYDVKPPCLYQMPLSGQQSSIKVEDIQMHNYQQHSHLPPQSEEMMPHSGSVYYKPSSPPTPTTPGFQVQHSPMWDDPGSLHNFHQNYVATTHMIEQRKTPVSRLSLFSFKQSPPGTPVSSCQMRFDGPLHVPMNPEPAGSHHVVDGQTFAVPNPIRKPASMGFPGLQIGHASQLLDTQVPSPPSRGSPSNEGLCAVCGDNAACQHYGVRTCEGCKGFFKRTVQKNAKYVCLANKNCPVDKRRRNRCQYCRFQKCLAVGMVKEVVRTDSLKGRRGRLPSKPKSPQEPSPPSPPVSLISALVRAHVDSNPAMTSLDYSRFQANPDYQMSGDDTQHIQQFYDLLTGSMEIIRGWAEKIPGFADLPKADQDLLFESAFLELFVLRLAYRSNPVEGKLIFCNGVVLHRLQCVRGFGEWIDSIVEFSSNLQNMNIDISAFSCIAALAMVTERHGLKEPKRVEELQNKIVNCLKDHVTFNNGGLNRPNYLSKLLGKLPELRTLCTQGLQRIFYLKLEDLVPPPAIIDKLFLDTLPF
How it was run: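 Endpoint: reporter mRNA increase relative to DMSO. HepG2 cells transfected with reporter units, treated 24 h; RNA processed by RT-PCR, labelling, HpaI digestion and capillary electrophoresis.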

[16] = target: Transcriptional activator Myb (Homo sapiens) (UniProt P10242); experiment: ATG_Myb_CIS: Attagene CIS-FACTORIAL HepG2 Assay for human Myeloblastosis (Myb) Proto-Oncogene Transcription Factor (AID 2282986); conditions: HepG2 Attagene CIS-FACTORIAL Myb reporter transcription; actives raise or lower the signal
Sequence of Transcriptional activator Myb (Homo sapiens) (P10242 whole entry, looked up): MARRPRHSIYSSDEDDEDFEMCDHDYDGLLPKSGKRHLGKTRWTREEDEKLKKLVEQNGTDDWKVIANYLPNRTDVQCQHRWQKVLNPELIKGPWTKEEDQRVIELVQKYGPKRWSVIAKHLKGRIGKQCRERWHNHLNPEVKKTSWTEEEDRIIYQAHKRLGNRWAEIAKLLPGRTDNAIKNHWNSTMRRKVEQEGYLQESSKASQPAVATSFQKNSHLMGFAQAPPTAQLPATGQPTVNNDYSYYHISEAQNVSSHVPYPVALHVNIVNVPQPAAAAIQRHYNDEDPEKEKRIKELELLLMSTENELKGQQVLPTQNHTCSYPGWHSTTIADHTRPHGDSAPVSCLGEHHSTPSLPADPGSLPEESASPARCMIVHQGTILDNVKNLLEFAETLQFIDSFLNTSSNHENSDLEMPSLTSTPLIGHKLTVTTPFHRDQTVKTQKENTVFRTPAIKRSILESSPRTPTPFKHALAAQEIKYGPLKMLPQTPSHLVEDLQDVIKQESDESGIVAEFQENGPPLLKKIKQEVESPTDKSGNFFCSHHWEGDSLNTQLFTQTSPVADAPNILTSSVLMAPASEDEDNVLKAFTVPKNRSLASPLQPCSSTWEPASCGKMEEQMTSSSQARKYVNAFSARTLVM
How it was run: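 Reporter transcript levels, quantified by fluorescent RT-PCR and capillary electrophoresis, serve as the read-out. Transfected HepG2 cells carrying cis-promoter reporter units are dosed for 24 hours, and curves are fitted bidirectionally against DMSO controls.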

[17] = target: Nuclear respiratory factor 1 (Homo sapiens) (UniProt Q16656); experiment: ATG_NRF1_CIS: Attagene CIS-FACTORIAL HepG2 Assay for human Nuclear Respiratory Factor 1 (NRF1) Orphan Gene (AID 2282987); conditions: HepG2 NRF1 cis-element reporter, Attagene multiplex; actives raise or lower the signal
Sequence of Nuclear respiratory factor 1 (Homo sapiens) (Q16656 whole entry, looked up): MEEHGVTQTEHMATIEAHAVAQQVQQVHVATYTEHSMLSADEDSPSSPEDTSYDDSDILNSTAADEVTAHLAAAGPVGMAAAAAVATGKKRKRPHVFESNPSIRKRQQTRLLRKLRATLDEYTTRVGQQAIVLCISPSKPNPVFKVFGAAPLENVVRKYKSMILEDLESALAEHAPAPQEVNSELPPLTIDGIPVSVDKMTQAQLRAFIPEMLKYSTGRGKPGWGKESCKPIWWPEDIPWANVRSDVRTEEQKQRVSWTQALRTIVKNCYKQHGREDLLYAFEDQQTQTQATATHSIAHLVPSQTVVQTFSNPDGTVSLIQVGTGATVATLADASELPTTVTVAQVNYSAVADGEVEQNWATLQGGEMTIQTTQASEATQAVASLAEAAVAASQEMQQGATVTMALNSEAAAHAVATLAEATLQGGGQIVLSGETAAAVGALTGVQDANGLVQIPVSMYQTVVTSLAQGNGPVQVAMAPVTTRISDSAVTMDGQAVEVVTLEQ
How it was run: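 Multiplexed cis-reporter assay, HepG2 cells, 24 h treatment. Total RNA → oligo(dT) RT → PCR with reporter-specific primers → 6-FAM primer extension → HpaI cut → CE. Bidirectional fit vs DMSO.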

[18] = ATG_NFI_CIS: Attagene CIS-FACTORIAL HepG2 Assay for human Nuclear Factor I (NFI) (AID 2282989); conditions: HepG2 cis-regulatory reporter, NFI response element transcription; actives raise or lower the signal
How it was run: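 Multiplexed cis-reporter system in human HepG2 cells reports native TF activity as reporter mRNA induction 24 h post-dose. Fragments labelled with 6-FAM, HpaI-digested and resolved by capillary electrophoresis; activity fitted both directions versus DMSO.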

[19] = ATG_NRF2_ARE_CIS: Attagene CIS-FACTORIAL HepG2 Assay for human Nuclear Factor Erythroid 2 Related Factor 2 (NFR2) response to Antioxidant Response Elements (ARE) (AID 2282992); conditions: HepG2 Attagene ARE/NRF2 reporter, transcription factor activity; actives raise or lower the signal
How it was run: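 Endogenous transcription factor activity read out as reporter transcript levels (RT-PCR plus capillary electrophoresis, fluorescence) in transiently transfected HepG2 cells. Measured at 24 h after dosing; gain or loss of signal fitted versus DMSO.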

[20] = ATG_NF_kB_CIS: Attagene CIS-FACTORIAL HepG2 Assay for human Nuclear Factor Kappa B (NF-kB) (AID 2282991); conditions: HepG2 Attagene cis-factorial NF-kB reporter mRNA; actives raise or lower the signal
How it was run: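 Transient MRTU transfection of human HepG2 liver cells → 24 h chemical exposure → total RNA, oligo(dT) RT → PCR, 6-FAM primer extension, HpaI digest 2 h 37 C → CE fragment analysis. Bidirectional fitting, DMSO negative control.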

Measured: AC50

CCCCCCCC1CCC(=O)O1 (stereo not drawn)
inactive: [1] | [2] | [3] | [4] | [5] | [6] | [7] | [8] | [9] | [10]

S=P(N1CC1)(N1CC1)N1CC1
active: [5] 170 µM
inactive: [1] | [2] | [11] | [12] | [13] | [14] | [3] | [15] | [16] | [17] | [18] | [19] | [5] | [6] | [7] | [8] | [9] | [10]

O=C(O)c1cccc(C(=O)O)c1
not listed: [4] | [6] | [11] | [14] | [15] | [17] | [20]
inactive: all other assays above

CC(=O)c1ccccc1
inactive: [12] | [13] | [16] | [18] | [19] | [5] | [6] | [7] | [8] | [9] | [10]

CCCCCCCCCCCCCCO
active: [18] 179 µM | [7] 36.6 µM | [8] 34.4 µM | [9] 32.8 µM | [10] 38.4 µM
inactive: [12] | [3] | [17] | [19] | [5] | [6]

Cc1nc(-c2ccccn2)ncc1C(=O)Nn1cc(C)c2cc(F)ccc21
active: [8] 20 µM
inactive: [16] | [17] | [18] | [20] | [19] | [5] | [7] | [9] | [10]

C=CN1CCCC1=O
not listed: [1] | [2] | [3] | [4] | [11] | [13] | [20]
inactive: all other assays above

c1ccc2ncccc2c1
not listed: [1] | [2] | [16] | [17] | [20]
inactive: all other assays above

CNC(C)=O
inactive: [14] | [15] | [16] | [18] | [19] | [5] | [7] | [8] | [9] | [10]

CC(C)CC(C)O (stereo not drawn)
inactive: [13] | [16] | [17] | [18] | [4] | [19] | [5] | [7] | [8] | [9] | [10]

CCCCOC(=O)c1ccccc1
not listed: [1] | [2] | [3] | [4] | [11] | [13] | [16]
inactive: all other assays above

COS(C)(=O)=O
not listed: [1] | [2] | [3] | [6] | [12] | [15] | [17] | [20]
inactive: all other assays above

CCCCCCCCCC
not listed: [1] | [3] | [11] | [12] | [14] | [20]
inactive: all other assays above

CCCCCCOC(=O)CC(CC(=O)OCCCCCC)(OC(=O)CCC)C(=O)OCCCCCC
not listed: [1] | [2] | [3] | [6] | [11] | [12]
inactive: all other assays above
